This excerpt belongs to a sample that is enriched for hits.
Tb PYK inh = T. brucei pyruvate kinase inhibition; Potency, µM (highest dose often 76.8 µM), for the others: top-dose activity, negative = inhibition, most hits filed as inhibitors; 410,000 tested, 0.12% active; Q57TT1; AID 624173; TbPYK enzyme, Kinase-Glo Plus ATP luminescence, 45 min; also: potency is read from the fitted curve at half-maximal effect; % is scaled to controls: 0 for no effect and ±100 for the full control effect; nearly all actives have a fitted effect of over 50% in size
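T. brucei PYK with substrate was exposed to pin-transferred compounds across a concentration series, then started with 130 uM ADP (final). After 45 min at room temperature, Kinase-Glo Plus luminescence was read, normalized and curve-fitted.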
CHX counter = counter-screen for Shiga toxin inhibitors: cycloheximide protein synthesis inhibition | 300,000 tested, 12% active | max response, % | cell reporter, cycloheximide protein synthesis inhibition counterscreen | AID 2314; in the data active = max response mostly above about 13%, no sharp cut-off; inactive = mostly below about 14%; also: read at 38.3 µM for the half of the compounds with a filed dose; 0% is about no effect
LmPK inhibitor = blocks Leishmania mexicana pyruvate kinase activity; 290,000 tested, 0.37% active; Potency, µM (doses to about 57.5 µM), without a hit: at the top dose activity change, negative = inhibition, usual class: inhibitors; purified LmPK, Kinase-Glo ATP luminescence, 1 h; AID 1721; Q27686; also: potency is read from the fitted curve at half-maximal effect; % is scaled to controls: 0 for no effect and ±100 for the full control effect
Target sequence (Q27686 whole entry, looked up): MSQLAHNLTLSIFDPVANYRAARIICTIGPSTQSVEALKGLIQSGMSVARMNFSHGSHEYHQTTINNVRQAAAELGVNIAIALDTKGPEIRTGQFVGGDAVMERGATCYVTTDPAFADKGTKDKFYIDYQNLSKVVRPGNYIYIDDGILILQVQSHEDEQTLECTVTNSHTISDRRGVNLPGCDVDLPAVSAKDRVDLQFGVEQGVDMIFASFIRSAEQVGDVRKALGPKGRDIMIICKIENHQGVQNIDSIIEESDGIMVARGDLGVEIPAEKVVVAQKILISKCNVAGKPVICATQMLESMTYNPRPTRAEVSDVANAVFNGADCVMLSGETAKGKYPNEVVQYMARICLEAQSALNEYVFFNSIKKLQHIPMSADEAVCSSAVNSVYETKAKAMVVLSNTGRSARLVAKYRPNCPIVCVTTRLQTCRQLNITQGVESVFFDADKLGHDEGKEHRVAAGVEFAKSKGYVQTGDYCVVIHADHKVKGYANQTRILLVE
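0.1 nM LmPK, 0.5 mM PEP, 0.1 mM ADP; 50 mM imidazole pH 7.2, 7 mM MgCl2, 50 mM KCl; 1 h RT. Kinase-Glo luminescence readout, normalized to no-enzyme (full inhibition) and uninhibited wells.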
Sm TGR inh = inhibitors of Schistosoma mansoni thioredoxin glutathione reductase. Q962Y6. purified TGR, DTNB reduction, TNB absorbance 405 nm. Potency, µM (series often up to 114 µM), for inactives: top-dose activity change, negative = inhibition, hits mostly inhibitors. 360,000 tested, 3% active. AID 485364; also: potency is read from the fitted curve at half-maximal effect; % is scaled to controls: 0 for no effect and ±100 for the full control effect; nearly all actives have a fitted effect of over 60% in size
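TGR 20 nM + NADPH 100 uM (dispensed conc.), cpd preinc 15 min RT; start with NADPH (500 uM addition) then DTNB (15 mM addition). Kinetic TNB absorbance, 405 nm filter. Four-parameter Hill fit across titration.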
Shiga toxin inh = Shiga toxin inhibition; Vero cells, Shiga toxin protein synthesis inhibition reporter; inhibition, % at 38.7 µM; 290,000 tested, 9.2% active; in the data active = inhibition mostly above about 28%, no sharp cut-off; inactive = mostly below about 43%; also: 0% is about no effect
Giardia FBPA inh = Giardia lamblia aldolase inhibition | purified Giardia FBPA | 290,000 tested, 0.71% active | Potency, µM (highest dose often 59.6 µM), for the others: at the highest dose activity, negative = inhibition, actives largely listed as inhibitors | A8B2U2; also: potency is read from the fitted curve at half-maximal effect; % is scaled to controls: 0 for no effect and ±100 for the full control effect; nearly all actives have a fitted effect of over 55% in size
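40 nM FBPA preincubated 10 min at RT with compound (up to 57.5 uM final), then substrate plus GAPDH/TPI/NAD/arsenate coupling and diaphorase/resazurin added. Fluorescence read after 20 min at RT, 525/598 nm.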
* hit, by the source's call; ? = inconclusive; . = not tested or not shown; + = active, no number; [ ] = another dose, or the depositor's remark. Unless noted, calls follow the shape of the dose curve; as a rule, active = well fitted curve in the direction sought with a large enough effect; inconclusive = small, poorly fitted or top-dose-only effect, or another doubt; inactive = no such curve, though single readings can be large; an effect the other way counts as inactive or inconclusive.

SMILES	Tb PYK inh	CHX counter	LmPK inhibitor	Sm TGR inh	Shiga toxin inh	Giardia FBPA inh
CCOc1ccc(-c2cc(CCCC(=O)NCc3cccnc3)no2)cc1	2.2%	51.3*	1.2%	0.3%	64.8*	19.1%
O=[N+]([O-])c1ccc(Sc2ccccc2Cl)nc1	4.3%	12.3	0.4%	?	16.0	-1.6%
CCOc1ccc(/C=N/NC(=O)c2csc(C)c2C)c(OCC)c1	-2.7%	17.5	1.6%	-7.8%	47.1	1.7%
Fc1ccc(CSc2nnc(-c3cccs3)o2)cc1	-6.3%	65.1*	1.6%	1.5%	100.7*	-2.2%
O=C(c1ccco1)N(Cc1cccc(F)c1)C1CCS(=O)(=O)C1 (configuration not stated)	19.1%	-4.1	-1.6%	-11.3%	-8.4	12.5%
COc1cccc(-c2cc(NCc3cccc(C)c3)ncn2)c1	.	.	.	.	.	-7.0%
CC(C)c1ccc(CNCc2ccccc2)cc1	-6.7%	32.1*	-1.7%	21.4%	59.6*	-7.7%
Cc1ccc(NC(=O)c2oc3ccccc3c2NC(=O)c2ccc(F)c(F)c2)cc1	-1.4%	.	.	-1.9%	.	.
Cc1nc(-c2ccccc2)sc1CCNC(=O)C(=O)Nc1ccc2c(c1)OCO2	1.3%	.	.	6.1%	.	.
O=C(c1csnn1)N1CCC2(CCCN(Cc3cc(C(F)(F)F)cc(C(F)(F)F)c3)C2)CC1	4.2%	.	.	.	.	-1.1%
O=C(COC(=O)C1CCN(c2ccc(C(F)(F)F)cn2)CC1)NCc1ccccc1	-1.5%	.	.	5.4%	.	.
COCCCNC(=O)c1c(NC(=O)Cc2coc3cc(C)ccc23)sc2c1CCCC2	0.0%	.	.	5.8%	.	.
CSc1ccccc1OCc1cc(C(=O)NC2CCOC(C)(C)C2)no1 (configuration not stated)	-5.3%	22.1*	3.1%	-20.9%	96.6*	3.1%
Cc1ccc(NS(=O)(=O)c2ccc(-c3cc(C)no3)cc2)c(C)c1	1.5%	.	.	11.8%	.	.
CCOC(=O)c1ccc(NC(=S)NC(=O)COc2ccccc2)cc1	-8.6%	54.7*	0.1%	-3.3%	-3.3	-8.8%
CCCC(=O)OCc1cnc(C)c2oc(=O)c(C(=O)Nc3ccc(F)cc3C)cc12	-1.1%	.	.	0.6%	.	.
Cc1nc2cc(NC(=O)NC(C)(C)C)ccc2n1C	6.5%	17.9*	-0.3%	0.0%	34.2	-2.0%
c1ccc(C[n+]2csc3ccccc32)cc1	?	14.3	1.1%	4.47µM*	108.8*	-10.5%
N/C(=N\OC(=O)COc1ccccc1)c1cccnc1	6.3%	1.6	-3.0%	16.2%	-17.5	.
CS(=O)(=O)Nc1cccc(-c2ccc3ncnc(N4CCNCC4)c3c2)c1	.	.	.	.	.	1.9%
CC(=O)Nc1ccc(S(=O)(=O)NC2=NCN(C(C)C)CN2)cc1	6.3%	.	.	1.3%	.	.
CC(C)C(NC(=O)C1CCCCC1)C(=O)Nc1ccc2c(c1)OCCO2 (configuration not stated)	2.9%	63.2*	1.2%	10.9%	+	-7.2%
CCc1ccc2nc(N(Cc3cccnc3)C(=O)Cc3ccccc3)sc2c1	-5.5%	.	.	3.5%	.	.
O=C1C2C3C=CC(CC3)C2C(=O)N1c1ccccc1[N+](=O)[O-] (configuration not stated)	-15.3%	-7.0	-0.6%	17.8µM*	-2.2	8.3%
CC(CC(=O)Nc1ccc2c(c1)OCCO2)c1ccccc1 (configuration not stated)	-7.2%	41.5*	3.0%	4.8%	54.5*	-8.6%
SMILES	Tb PYK inh	CHX counter	LmPK inhibitor	Sm TGR inh	Shiga toxin inh	Giardia FBPA inh
C(=N\NC1=Nc2cccc3cccc1c23)/c1ccccn1	0.4%	53.2*	-0.6%	8.3%	97.5*	?
Nc1nc(-c2nc3ccccc3[nH]2)cs1	-12.2%	33.4*	?	13.5%	70.0*	15.5%
COc1ccc(NC(=O)N2CC3(CCN(C(=O)c4ccco4)CC3)C2)cc1	5.6%	.	.	.	.	3.1%
COc1cc(/C=C2\N=C(C)OC2=O)cc(Cl)c1OC(C)=O	-1.4%	-1.5	0.1%	10µM*	-6.5	-0.7%
COc1cccc(CCNC(=O)CC2C(=O)NCCN2Cc2ccc(C)o2)c1 (configuration not stated)	7.2%	7.8	14.3%	50.1µM*	5.8	.
O=C(CSc1nnc(-c2ccncc2)o1)N1CCc2ccccc2C1	-1.4%	-2.4	0.6%	-0.5%	-6.6	-10.2%
O=[N+]([O-])c1ccc(O)c(C=Nc2cccc3ccccc23)c1	-0.7%	-2.7	-4.2%	-10.2%	-3.2	-4.6%
Cc1ccc(NC(=O)Nc2ccccc2CC[N+](=O)[O-])cc1	0.4%	16.1*	2.5%	1.0%	-2.4	2.9%
c1ccc(-c2ccc(-c3cnc4n3CCCCC4)cc2)cc1	-0.8%	22.5*	12.9%	-1.2%	58.0	8.6%
O=C(c1cc(Cl)ccc1OCc1ccccc1)N1CCOCC1	-6.2%	20.4*	-0.1%	-7.3%	26.3	12.4%
CCc1cccc(NC(=O)CN2Cc3ccccc3C2=O)c1	2.2%	.	.	1.9%	.	.
O=C(c1ccc(Br)s1)N1CCc2ccccc2C1	3.6%	49.3*	-4.8%	-17.9%	151.5*	.
NS(=O)(=O)c1ccc(CCNc2ccc(C(F)(F)F)cn2)cc1	-4.2%	-3.6	-0.4%	-3.7%	-5.0	-3.6%
COc1ccc(CNC(=O)C2CCN(S(=O)(=O)Cc3ccccc3)CC2)cc1	0.3%	.	.	-24.6%	.	.
CCc1ccc(NC(=O)CCCN2C(=O)C3CC=CCC3C2=O)cc1 (configuration not stated)	-18.8%	72.3*	-3.1%	6.4%	97.2*	.
CCS(=O)(=O)N1CCC(c2nc(-c3ccc(C)cc3)no2)CC1	2.0%	55.4*	-2.6%	9.6%	74.0*	-3.6%
CCCCNC(=O)c1ccc(Cn2c(=S)[nH]c3c([nH]c4ccc(OC)cc43)c2=O)cc1	?	1.3	-1.1%	-9.9%	-7.6	5.4%
Cc1cc(OCC(=O)OCC(=O)N2CCCc3ccccc32)ccc1Cl	1.7%	.	.	.	.	.
COc1cc(C(=O)N=c2sc3c(C)ccc(OC)c3n2C)cc(OC)c1OC	2.0%	13.0	4.1%	-2.9%	39.1	0.7%
C=CCC[C@H](CCCCC)OC(=O)/C=C/[C@@H](O)[C@H](O)C[C@H](O)CC=C	0.6%	.	.	.	.	.
COc1cccc(N2CC(NC(=O)COc3ccc4ccccc4c3)CC2=O)c1 (configuration not stated)	1.4%	.	.	-1.1%	.	.

Screening results from PubChem.
